# Measurements published in PubChem BioAssay.
# Activity calls are given as the source filed them. Unless noted, how the calls were made is not given here.
# Key:
# [1] = tested on: XIP peptide (Xip251-270) binding; test: small-molecule binders of XIP peptide, primary screen, biochemical, small-molecule microarray, fluorescence 635/667 nm, 0.1 µg/mL protein (AID 1182); conditions: fluorescent protein binding, 635 nm, higher = more signal, called active from +8 up or from −8 down
# XIP peptide (Xip251-270) = test: small-molecule binders of XIP peptide, primary screen, biochemical, small-molecule microarray, fluorescence 635/667 nm, 0.5 µg/mL protein (AID 1183); conditions: small-molecule microarray binding, fluorescence 635 nm; higher = more signal
# [2] = Plasmodium falciparum growth inhibition, primary screen, strain 3D7, DAPI fluorescence, 100 nL (AID 1184);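 further: parasites grown inside human red blood cells in medium with human serum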; conditions: P. falciparum 3D7 growth, 3 d, higher = more signal
# [3] = target: Homeobox protein Hox-A13 (Mus musculus) (UniProt Q62424); test: inhibitors of HoxA13-DNA binding, primary screen, biochemical, fluorescence polarization, labeled oligonucleotide (AID 1185); conditions: 15 min, higher = more signal, called active from +8 up or from −8 down
# Chain of Homeobox protein Hox-A13 (Mus musculus) (Q62424 whole entry, looked up): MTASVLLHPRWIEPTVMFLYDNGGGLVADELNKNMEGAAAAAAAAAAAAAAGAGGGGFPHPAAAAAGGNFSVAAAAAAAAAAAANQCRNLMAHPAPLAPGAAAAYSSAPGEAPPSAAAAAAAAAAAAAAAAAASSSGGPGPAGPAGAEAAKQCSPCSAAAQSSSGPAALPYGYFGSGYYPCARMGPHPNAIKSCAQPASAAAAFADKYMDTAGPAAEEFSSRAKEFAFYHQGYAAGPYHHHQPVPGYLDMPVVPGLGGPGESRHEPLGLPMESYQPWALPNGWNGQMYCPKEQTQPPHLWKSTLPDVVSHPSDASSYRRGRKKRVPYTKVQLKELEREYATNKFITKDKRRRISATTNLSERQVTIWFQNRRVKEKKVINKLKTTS
# [4] = inhibitors of hydroxyurea-induced Chk1 phosphorylation, primary screen, imaging, HeLa, phospho-Chk1 antibody, percent positive cells (AID 1186); conditions: hydroxyurea-induced phospho-Chk1 immunofluorescence imaging, higher = more signal
# [5] = inhibitors of hydroxyurea-induced Chk1 phosphorylation, primary screen, imaging, HeLa, phospho-Chk1 nuclear intensity (AID 1187); conditions: hydroxyurea-induced phospho-Chk1 immunofluorescence imaging, higher = more signal
SMILES,composite z-score [1],composite z-score (XIP peptide (Xip251-270)),z-score [2],z-score [3],z-score [4],z-score [5]
C=CCC(OC(C)=O)[C@@H]1[C@@H](N(Cc2cc3ccccc3o2)C(=O)c2ccc(-c3ccccc3)cc2)c2cc(OCCCO)ccc2N1C(=O)c1ccc2ccccc2c1 (stereo partly drawn),-0.252 (inactive),-0.273,-1.41,-0.926 (inactive),0.347 (inactive),0.433 (inactive)
CC(CO)N1C(=O)[C@@H]2[C@H]3C(=O)OCC=C[C@H]3OC23C=CCN(Cc2ccccc2)C(=O)[C@@H]13 (stereo partly drawn),-0.542 (inactive),0.189,-0.379,-2.5 (inactive),-0.539 (inactive),-0.113 (inactive)
[N-]=[N+]=NCc1ccccc1[C@@H]1OC(c2ccc(OCCCO)cc2)=N[C@]1(CCS(=O)(=O)c1ccccc1)C(=O)NCC(O)CO (stereo partly drawn),2.02 (inactive),0.831,-2.26,-1.52 (inactive),-0.519 (inactive),-0.524 (inactive)
O=C1N(Cc2ccccc2)c2ccccc2[C@@H]2OC(c3ccc(OCCCO)cc3)=N[C@]12Cc1ccccc1,0.0973 (inactive),0.862,-2.45,-2.22 (inactive),-0.389 (inactive),-0.321 (inactive)
O=C1C2C=CC(C(O)c3ccc(Br)cc3)N(Nc3ccccc3F)C2C(=O)N1c1ccccc1 (stereo not drawn),0.197 (inactive),0.704,-0.133,-2.41 (inactive),-0.863 (inactive),-0.909 (inactive)
CC(CO)N1C(=O)[C@@H]2[C@H]3C(=O)OCC=C[C@H]3OC23C=CCN(CCN2CCOCC2)C(=O)[C@@H]13 (stereo partly drawn),-0.0198 (inactive),0.154,0.177,-5.37 (inactive),-0.259 (inactive),-0.252 (inactive)
C=CC[C@@]1(C(=O)N2CCOCC2)N=C(c2ccc(OCCCO)cc2)O[C@@H]1c1ccccc1CN=[N+]=[N-],0.74 (inactive),0.758,-2.26,-5.78 (inactive),0.0151 (inactive),0.349 (inactive)
CC(C)(C)OC(=O)CC[C@]1(C(=O)NCC(O)CO)N=C(c2ccc(OCCCO)cc2)O[C@H]1c1ccccc1 (stereo partly drawn),0.0294 (inactive),0.628,-1.74,-4.14 (inactive),-0.703 (inactive),-0.886 (inactive)
CC[C@H]1C2=C3C(CC[C@H]4C(OCc5ccc(F)cc5C(F)(F)F)OC[C@](C)([C@@H]34)N(C(=O)OC(C)(C)C)C2)C(COC)C1COC (stereo partly drawn),0.716 (inactive),-0.379,0.133,-1.11 (inactive),0.645 (inactive),0.217 (inactive)
N#Cc1ccc(NN2C(C(O)c3ccc(F)cc3)C=CC3C(=O)N(c4ccccc4)C(=O)C32)cc1 (stereo not drawn),0.536 (inactive),0.634,-0.573,-0.0009 (inactive),-0.0909 (inactive),-0.0009 (inactive)
CCC[C@@H]1C[C@@]1(CCC)[C@@H](NC(=O)OCc1ccccc1)c1ccc(-c2ccccc2)cc1,-0.384 (inactive),-0.237,-0.54,-3.15 (inactive),0.977 (inactive),0.198 (inactive)
COc1ccc([Si](C)(C)[C@@H]2[C@@H](CC(=O)N(CCO)Cc3ccccc3)O[C@]3(C(=O)N(c4ccccc4)c4ccccc43)[C@H]2C)cc1,0.153 (inactive),0.38,-2.54,-5.59 (inactive),-1.11 (inactive),-0.327 (inactive)
CN1C(=O)C2C=CC(C(O)COCc3ccccc3)N(N(c3ccccc3)c3ccccc3)C2C1=O (stereo not drawn),0.441 (inactive),0.74,-0.144,-0.885 (inactive),-0.0138 (inactive),-0.35 (inactive)
CC1=C([C@H](O)CCc2ccccc2)[C@H](CO)[C@@H]2C(=O)N(C)C(=O)[C@@H]2C1,-0.0688 (inactive),0.389,0.306,-4.05 (inactive),-0.296 (inactive),-0.528 (inactive)
CCCNC(=O)[C@@]1(c2ccc([N+](=O)[O-])cc2)CC(=O)N(C2CCCCC2)[C@@H]1c1ccc(CO)cc1,2.45 (inactive),0.73,-0.47,-3.27 (inactive),0.0926 (inactive),0.213 (inactive)
C=C(COC)/C(=C/C[C@H](OC(=O)c1ccncc1)c1ccccc1OCCO)c1cnc2ccccc2c1,0.683 (inactive),0.612,-2.99,-5.29 (inactive),-0.446 (inactive),-0.166 (inactive)
COCCOC(=O)N1C(=O)[C@@]2(c3cc(C#CC4=CCCCC4)ccc31)[C@H](C(N)=O)[C@H]1C(=O)O[C@H](c3ccccc3)[C@H](c3ccccc3)N1[C@@H]2c1ccccc1OCCO,0.859 (inactive),0.823,-2.03,-1.26 (inactive),-0.176 (inactive),-0.46 (inactive)
COCCOC(=O)N1C(=O)[C@@]2(c3cc(C#Cc4ccc(OC)cc4)ccc31)[C@H](c1ccc(O)cc1)N1[C@H](c3ccccc3)[C@H](c3ccccc3)OC(=O)[C@H]1[C@@H]2C(=O)N1CCCCCCC1,0.711 (inactive),0.436,-1.55,1.36 (inactive),-0.0871 (inactive),-0.171 (inactive)
C=CCC(OC(C)=O)[C@@H]1[C@@H](N(Cc2cccc3ccccc23)C(=O)c2cccc3ccccc23)c2cc(OCCCO)ccc2N1C(=O)c1ccc(-c2ccccc2)cc1 (stereo partly drawn),0.71 (inactive),0.686,-2.37,-1.52 (inactive),0.305 (inactive),0.466 (inactive)
CC(=O)NCCCC[C@@H]1NC(=O)[C@H]2C[C@@H](C(=O)NCCCC[N+](C)(C)C)[C@@H](c3cccc(OCCO)c3)N2C1=O,2.02 (inactive),0.823,-0.207,-1.96 (inactive),0.0751 (inactive),0.341 (inactive)
COC(=O)C(CC#Cc1ccc2c(c1)[C@]1(C(=O)N2)[C@H](C(=O)N2CCN(c3ncccn3)CC2)[C@H]2C(=O)O[C@H](c3ccccc3)[C@H](c3ccccc3)N2[C@@H]1c1ccc(OCCO)cc1)C(=O)OC,1.22 (inactive),0.809,-1.97,1.63 (inactive),-0.162 (inactive),-0.285 (inactive)
[N-]=[N+]=NCc1ccccc1C[C@@]1(C(=O)NCc2ccccc2)N=C(c2ccc(OCCCO)cc2)O[C@@H]1c1ccccc1N=[N+]=[N-],0.047 (inactive),0.558,-2.37,0.321 (inactive),-0.299 (inactive),-0.147 (inactive)

SMILES,composite z-score [1],composite z-score (XIP peptide (Xip251-270)),z-score [2],z-score [3],z-score [4],z-score [5]
COC(=O)[C@@]1(Cc2ccccc2)[C@H]2c3cc(C(=O)N(C)C)n(Cc4c(CO)[nH]cc(C)c4=O)c3C[C@H]2CN1C(=O)c1ccccc1,0.278 (inactive),0.3,-1.16,-5.3 (inactive),-0.0454 (inactive),0.0707 (inactive)
CCCCCCCCCCC(O)C1C=CC2C(=O)N(C)C(=O)C2N1Nc1ccc([N+](=O)[O-])cc1[N+](=O)[O-] (stereo not drawn),-0.0993 (inactive),0.464,0.625,-3.99 (inactive),0.496 (inactive),-0.12 (inactive)
C[C@]1(C(=O)NC2CC2)c2ccccc2C(=O)N(Cc2ccccc2)[C@H]1c1ccc(CO)cc1,-0.0942 (inactive),-0.227,-1.62,-1.31 (inactive),-0.483 (inactive),-0.567 (inactive)
C[C@H]1NC(=O)[C@@]23C(=O)N[C@@H](Cc4ccccc4)C2[C@H](C)[C@@]2(C)O[C@H]2C3/C=C/C/C=C\CNC(=O)[C@H](Cc2ccccc2)NC1=O (stereo partly drawn),0.0017 (inactive),0.424,-1.4,-7.15 (inactive),0.116 (inactive),0.368 (inactive)
CC(C)Cc1ccc(CN2CC[C@@H](NC(=O)Nc3ccccc3)C2)cc1,-0.243 (inactive),-0.238,-1.51,0.339 (inactive),0.146 (inactive),0.459 (inactive)
COCCCNC(=O)[C@]1(CCS(=O)(=O)c2ccccc2)N=C(c2ccc(OCCCO)cc2)O[C@@H]1c1ccccc1CN=[N+]=[N-],1.51 (inactive),0.814,-2.3,-3.61 (inactive),-0.684 (inactive),-0.618 (inactive)
COC(=O)[C@@]1(Cc2ccccc2N=[N+]=[N-])N=C(c2ccc(OCCCO)cc2)O[C@H]1c1ccccc1N=[N+]=[N-],0.764 (inactive),0.848,-2.03,-0.305 (inactive),-0.362 (inactive),-0.267 (inactive)
Cc1ccc(S[C@]2(C(=O)O)CC(=O)N(Cc3ccccc3Cl)[C@@H]2c2ccc(CO)cc2I)cc1,-0.62 (inactive),0.261,0.204,-2.54 (inactive),0.0343 (inactive),0.0261 (inactive)
CC(=O)c1ccc(C(O)C2C=CC3C(=O)N(c4ccccc4)C(=O)C3N2Nc2ccc(C#N)cc2)cc1 (stereo not drawn),-0.305 (inactive),0.441,0.981,-4.75 (inactive),0.293 (inactive),-0.211 (inactive)
C=CCC(OC(C)=O)[C@@H]1[C@@H](N(Cc2ccc(-c3cccc(C(F)(F)F)c3)o2)C(=O)c2ccc(-c3ccccc3)cc2)c2cc(OCCCO)ccc2N1C(=O)c1ccc2ccccc2n1 (stereo partly drawn),-0.211 (inactive),-0.102,-0.746,-1.33 (inactive),0.768 (inactive),0.615 (inactive)
C=C(COC)C(=O)CC[C@@H](OC(=O)c1cccnc1)c1ccc(OCCO)cc1,-0.344 (inactive),0.481,0.415,-4.4 (inactive),-0.0647 (inactive),-0.573 (inactive)
C=C(C)[C@@H]1CC=C(C(O)C2C=CC3C(=O)N(c4ccccc4)C(=O)C3N2Nc2ccccc2F)CC1 (stereo partly drawn),0.301 (inactive),0.656,-0.282,-1.52 (inactive),0.749 (inactive),0.372 (inactive)
CC1CC/C=C\[C@H]2OC34C=CCN(C(C)C)C(=O)[C@H]3N(CCCCCCO)C(=O)[C@@H]4C2C(=O)O1 (stereo partly drawn),0.565 (inactive),0.27,-0.565,-3.74 (inactive),-0.108 (inactive),0.631 (inactive)
O[C@@H](Cc1ccccc1)[C@@H](/C=C/C1CC1)N(CC#Cc1ccccc1)Cc1cccc(Cl)c1,-0.16 (inactive),-0.646,-1.27,0.493 (inactive),0.0959 (inactive),0.043 (inactive)
COC(=O)C(CC#Cc1ccc2c(c1)[C@]1(C(=O)N2)[C@H](c2ccccc2OCCO)N2[C@H](c3ccccc3)[C@H](c3ccccc3)OC(=O)[C@H]2[C@@H]1C(=O)NC[C@H](O)c1ccccc1)C(=O)OC,1.8 (inactive),0.777,-2.22,-1.59 (inactive),-0.124 (inactive),-0.553 (inactive)
CCCCCCCCCCC(O)C1C=CC2C(=O)N(C)C(=O)C2N1NC(=O)OC(C)(C)C (stereo not drawn),0.0658 (inactive),0.502,-0.451,-2.93 (inactive),1.91 (inactive),1.4 (inactive)
OCCCC1=CC(c2ccc(CN3CCCC3)cc2)N(Cc2sc3ccccc3c2Cl)CC1 (stereo not drawn),0.705 (inactive),0.797,-3.1,-1.38 (inactive),-0.186 (inactive),-0.276 (inactive)
COC(=O)C1=CC(CCCO)=CC(C2CC2)N(C)C=C1C(=O)OC (stereo not drawn),0.473 (inactive),0.16,0.493,-6.16 (inactive),-0.68 (inactive),-1.04 (inactive)
COC(=O)CCCCCCC(=O)Nc1ccc(NC(=O)CCCC[P+](c2ccccc2)(c2ccccc2)c2ccccc2)cc1,-0.369 (inactive),0.102,-1.46,-1.31 (inactive),-0.917 (inactive),-1.21 (inactive)
C=CC[C@]1(C(=O)O)COC(c2ccc(OCCCO)cc2)=N1,0.324 (inactive),0.614,-0.12,-0.685 (inactive),-0.173 (inactive),-0.315 (inactive)
CCCC[C@@H]1C[C@H]1[C@@H](NC(=O)c1ccccc1)c1ccc(C(F)(F)F)cc1,2.28 (inactive),-1.51,0.011,0.0892 (inactive),-0.27 (inactive),-0.226 (inactive)
